High-throughput results: PubChem, Broad Institute
Tgondii IFNg: T. gondii growth inhibition with IFN-gamma, primary screen, cell-based; Toxoplasma gondii growth in IFN-gamma-treated host cells; stronger effect = lower value; activity change, negative = inhibition, % (test concentration not listed); 3.8% of 69,000 active; AID 1259416, 2018; in the data active means activity change below about -70%, passing the limit was not always enough;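 further: host cells are HeLa cells infected with Toxoplasma gondii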
* marks the source's active call; other numbers are inactive results; i = inactive. The entries come from a sample that favours hits as a whole.

SMILES	Tgondii IFNg
NC(=O)N1c2ccccc2[C@@H]2CNCC[C@@H]21	-20
Fc1cccnc1O[C@@H]1CN(Cc2ccoc2)[C@H]2CCCO[C@@H]12	9
COCCN1C[C@H]2[C@H](OC)CCN(C(=O)COc3ccccc3)[C@H]2C1	-1
O=C(Nc1ccccc1)c1cc2cccnc2n(Cc2ccccc2F)c1=O	81
c1ccc(N2CC3(CCN(Cc4cccnc4)C3)C2)nc1	-29
CN(C)C(=O)N[C@H]1CNC2CCCOC21 (some centres undefined)	94
O=C(Nc1ccccc1)c1cc2cccnc2n(Cc2ccc(F)cc2)c1=O	78
CCCN1CC[C@@H]2C[C@H](C(=O)Nc3cccnc3C)O[C@@H]2C1	33
C=C1[C@@H](C)[C@H]2[C@H](Cc3ccccc3)NC(=O)[C@]23OC(=O)/C=C/[C@H](O)CCC[C@@H](C)C/C=C/[C@H]3[C@@H]1O	-98*
O=C(N[C@H]1CN2CCC1CC2)c1ccc(Cl)cc1	-23
c1ccc(CN2CCOC3(CCN(Cc4nccs4)CC3)C2)nc1	3
Cc1c(C(N)=O)ncn1Cc1ccc(Cl)cc1	-22
O=C(Nc1ccc(F)cc1F)c1cc2cccnc2n(Cc2ccccc2F)c1=O	-5
C=CCOC1C2CCC1N(Cc1cccc(C)n1)CCO2 (centres undefined)	-71*
CCCCOC(=O)c1ccc(NC(=O)c2cc3cccnc3n(Cc3ccc(F)cc3)c2=O)cc1	20
O=C(Nc1ccc(Br)cc1)c1cc2cccnc2n(Cc2ccccc2F)c1=O	63
C[C@@H]1C(=O)NC[C@@H]2CN(CC3CC3)C[C@@H]21	-29
Cc1ccnc(CC(C)N(C)Cc2cccnc2NC(=O)C(C)(C)C)c1 (centres undefined)	-2
O=C(NCc1cccc(Cl)c1)c1c(O)c2cccnc2n(Cc2ccccc2)c1=O	-107*
C[C@]12CC[C@H]3[C@@H](CC[C@]4(O)C[C@@H](O)CC[C@]34C=O)[C@@]1(O)CC[C@@H]2C1=CC(=O)OC1	-63
Cc1cc(Cl)ccc1C(=O)C1CCCN(CCCn2cccn2)C1 (centres undefined)	-3
O=C(Nc1ccc(Cl)cc1)c1c(O)c2cccnc2n(Cc2ccccc2)c1=O	44
COc1cc2c(cc1OC)[C@@H]1C(=O)c3ccc(OC)c(CC=C(C)C)c3O[C@@H]1CO2	21
CC1(C)CC[C@]2(C(=O)O)CC[C@]3(C)[C@H](C(=O)C=C4[C@@]5(C)C=C(C#N)C(=O)C(C)(C)[C@@H]5CC[C@]43C)[C@@H]2C1	-79*
COC[C@@]12COC[C@@H]1CN(Cc1ccc3ccccc3n1)C2	-41
SMILES	Tgondii IFNg
NS(=O)(=O)c1ccc(CCNC(=O)c2cc3cccnc3n(Cc3ccc(F)cc3)c2=O)cc1	-88*
CC(=O)Nc1ccc(NC(=O)c2cc3cccnc3n(Cc3ccccc3)c2=O)cc1	41
O=C(NCc1ccccc1Cl)c1c(O)c2cccnc2n(Cc2ccccc2)c1=O	-108*
O=C(N[C@H]1c2ccccc2[C@@H]2CNC[C@H]21)c1ccncc1	-3
C[C@]12CC[C@H](O)C[C@H]1CC[C@@H]1[C@@H]2C[C@@H](O)[C@]2(C)[C@@H](C3=CC(=O)OC3)CC[C@]12O	-87*
O=C(Nc1cccnc1)c1cc2cccnc2n(Cc2ccc(F)cc2)c1=O	65
OC1CC2CCCC(C1)N2Cc1ccccc1 (centres undefined)	8
O=C(NCc1ccc(Cl)cc1)c1cc2cccnc2n(Cc2ccccc2F)c1=O	108
Cc1cccc(NC(=O)c2cc3cccnc3n(Cc3ccc(Cl)cc3)c2=O)c1C	37
O=C(Nc1ccc(Oc2ccccc2)cc1)c1cc2cccnc2n(Cc2ccc(F)cc2)c1=O	80
O=C(Nc1ccc(Oc2ccccc2)cc1)c1cc2cccnc2n(Cc2ccccc2F)c1=O	44
C=CCN1CCN(c2ncc(F)cn2)Cc2ccc(C)nc21	37
C[C@@H]1C[C@@H]([C@H](O)CC2CC(=O)NC(=O)C2)C(=O)[C@@H](C)C1	-79*
O=C(NCc1ccc2c(c1)OCO2)c1c(O)c2cccnc2n(Cc2ccccc2)c1=O	-77*
c1cnc2c(c1)CNCCN2Cc1ccncc1	-2
COc1ccccc1CCNC(=O)c1cc2cccnc2n(Cc2ccc(F)cc2)c1=O	-45
Fc1cnc(N2CCN(CC3CC3)c3ncccc3C2)nc1	i
Cc1cc(C)c(NC(=O)c2cc3cccnc3n(Cc3ccccc3F)c2=O)c(C)c1	-83*
